Assay outcomes (PubChem)
NLRP3 yeast inh: NALP3 inhibition in yeast; Yeast reconstituted NLRP3/ASC/caspase-1, beta-gal luminescence, 24 h; inhibition, % at 10 µM; 0.39% of 330,000 active; AID 2825;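 active = inhibition of 50% or more; inactive = inhibition below 50%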;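 note: plate controls were induced DMSO wells for no effect and uninduced yeast grown without galactose for full effect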
tim23-1 inh: inhibits growth of tim23-1 mutant yeast. inhibition, % at 20 µM. S. cerevisiae tim23-1 growth, BacTiter-Glo luminescence, 24 h. AID 463212. 1.3% of 330,000 active;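 active = growth inhibition of the mutant yeast at or above 50%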;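 note: temperature-sensitive mutant grown at 25 °C; plate controls were DMSO-treated mutant yeast for no effect and medium wells lacking yeast for full effect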
SKKanGAS inh: inhibitors of SKKanGAS S. pyogenes growth in kanamycin (SK-promoter or general growth effect). BacTiter-Glo, 6 h. inhibition, % at 7.5 µM. 1.3% of 300,000 active;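 active = mean replicate score, as percent of positive control median, at least 50; inconclusive = mean below 50 but one replicate at or above 50; inactive = mean and every replicate below 50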;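 note: strain carries kanamycin resistance gene driven by streptokinase promoter and grows in 40 µg/ml kanamycin; loss of luminescence reflects streptokinase promoter inhibition or plain growth inhibition; 0% = median of DMSO wells and 100% = positive control at its reference dose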
tim10-1 inh: growth inhibitors of tim10-1 mutant yeast. 2.2% of 330,000 active. inhibition, % at 20 µM. AID 463190. S. cerevisiae tim10-1 ts strain growth, BacTiter-Glo, 24 h;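 active = inhibition of at least 40%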;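 note: mutant grown at 25 °C; 0% = DMSO wells with yeast and 100% = wells holding no yeast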
TIM10 inh: growth inhibitors of TIM10 yeast strain. 1.4% of 330,000 active. S. cerevisiae TIM10 strain growth, BacTiter-Glo luminescence, 24 h. inhibition, % at 10 µM;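 active = inhibition of 40% or more at the single tested concentration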;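 note: wild-type TIM10 isogenic control strain grown at permissive 25 °C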
PfHsp90 set2: growth inhibition of yeast expressing Plasmodium Hsp90; S. cerevisiae expressing PfHsp90, BacTiter-Glo ATP, 48 h; yeast lacking PDR1 and PDR3 efflux regulators; inhibition, % at 9.4 µM; 0.32% of 310,000 active;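 active = every replicate shows inhibition above about 80%, whatever the replicate mean, limit read from the data; inconclusive = mean inhibition reaches the set limit but some replicate falls short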;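 note: 0% = DMSO neutral controls and 100% = 20 µM radicicol positive controls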
tim10-1 conf: confirmation of tim10-1 mutant yeast growth inhibitors; S. cerevisiae tim10-1 ts strain growth, BacTiter-Glo, 24 h; 56% of 7,400 active; AID 463213; inhibition, % at 20 µM; shares compounds with tim10-1 inh;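 active = inhibition of yeast growth at or above a set limit in either of two repeat tests at 20 µM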;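 note: tim10-1 mutant grown at permissive 25 °C to find synthetic lethal compounds; 0% = DMSO yeast wells and 100% = medium wells without yeast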
An asterisk follows results filed as active; ? = inconclusive; nt = no result shown. In the library only some 4.6% were active in any assay of this set; here they are far more common.

SMILES	NLRP3 yeast inh	tim23-1 inh	SKKanGAS inh	tim10-1 inh	TIM10 inh	PfHsp90 set2	tim10-1 conf
CCC(CO)Nc1nc2ccc(Cl)cc2c2ccccc12 (stereo not drawn)	21	29	7	53*	32	34	39*
Cn1c(SC2=CS(=O)(=O)c3ccccc32)nc2ccccc21	27	33	0	44*	30	-14	30
CC(=O)Nc1c2c(nn1-c1ccc(F)cc1)CSC2	1	3	1	3	-9	37	nt
CC1=NOC(=O)/C1=C\c1ccc(-c2ccc(Br)cc2C(=O)O)o1	8	15	1	7	-4	-3	nt
COc1ccc(N(CC(=O)Nc2ccc(C)c(C)c2)S(=O)(=O)c2c(C)noc2C)cc1	-8	44	1	45*	13	15	8
CCOc1cc(C2C(C(=O)c3ccco3)=C(O)C(=O)N2CC2CCCO2)ccc1O (stereo not drawn)	-10	-2	-5	-6	7	2	nt
Cc1ccccc1NC1=C(Cl)C(=O)OC1OC(=O)c1ccccc1C (stereo not drawn)	12	39	16	40*	35	58	16
O=C(c1sc2ccccc2c1Cl)N1CCN(c2ccccc2F)CC1	8	30	0	42*	3	9	28
Brc1ccc(-c2ccc(/C=N/Nc3nncc(-c4ccccc4)n3)o2)cc1	-3	-3	5	12	-12	-20	nt
CCN1C(=O)C2C(C1=O)N1C(c3cccs3)C3C(=O)N(CC)C(=O)C3N1C2c1cccs1 (stereo not drawn)	-2	6	-2	-7	-12	2	nt
CCCCn1c(CCNC(=O)c2ccco2)nc2ccccc21	7	7	-3	11	2	-6	nt
N=C1C(c2nc3ccccc3c(=O)[nH]2)=C(O)CN1CCc1ccccc1	-4	9	8	41*	12	8	-14
Cc1cccc(C(=O)Nc2ccc(C(=O)/C=C/c3cccnc3)cc2)c1	nt	nt	4	nt	nt	-58	nt
CC(C)CCNC(=O)NC(=O)CSc1nnc(COc2ccccc2Cl)o1	1	-15	5	49*	25	3	13
CCOC(=O)c1ccc(N2C(=O)C3C(C2=O)C(C(=O)c2ccc(Cl)cc2)N2CCCC32)cc1 (stereo not drawn)	18	26	10	42*	32	-3	29*
COC(=O)c1ccc(/C=C/C(=O)O)cc1	-3	1	-9	-11	-13	-23	nt
CCn1c(=O)n(CC)c2cc(N3CCCC3)c(NC(=O)c3ccccc3)cc21	8	22	-2	25	11	4	nt
CN(C)/C=C/C(=O)c1ccc2noc(-c3ccc(F)cc3)c2c1	8	31	12	42*	9	59	13
COc1ccc(NS(=O)(=O)c2ccc(C)c(NC(=O)CNC(=O)c3ccco3)c2)cc1	13	-15	nt	-1	6	nt	nt
Cc1csc(NC(=O)c2nc(-c3ccccc3)n(-c3ccccc3)n2)n1	8	48	14	51*	23	-9	41*
CCOC(=O)C1(Cc2cccc(Cl)c2)CCCN(C(=O)CCN2CCCC2=O)C1 (stereo not drawn)	18	2	6	8	1	-4	nt
O=C(O)c1ccc([N+](=O)[O-])c(CS(=O)(=O)c2ccccc2)c1	3	26	8	-7	8	-13	nt
O=C(Nc1ccc(N2CCN(c3ccc(C(F)(F)F)cn3)CC2)nc1)c1cccs1	-13	-2	1	-17	-1	4	nt
C/C(=N\NC(=O)c1nnn(-c2nonc2N)c1CN(C)c1ccccc1)c1ccccc1O	21	26	50*	62*	25	-8	3
CC1CCCN(CC(O)COc2ccc(S(=O)(=O)N3CCCC3)cc2[N+](=O)[O-])C1 (stereo not drawn)	9	-9	nt	-15	-1	-11	nt
SMILES	NLRP3 yeast inh	tim23-1 inh	SKKanGAS inh	tim10-1 inh	TIM10 inh	PfHsp90 set2	tim10-1 conf
Cc1ccc([C@H]2C(C(=O)O)=CC[C@@H](c3cccs3)N2S(=O)(=O)c2ccc(C)cc2)cc1	2	12	nt	9	12	16	nt
Cc1nn(-c2ccccc2)c2[nH]c(=O)c(CNCc3ccc4c(c3)OCO4)cc12	-2	7	-2	4	2	-23	nt
O=S1(=O)CCO[C@H]2Cc3ccccc3[C@H]2N1Cc1ccc(F)cc1	22	32	1	19	22	27	nt
O=C(N1CCCCCC1)n1c(Cc2ccccc2)nc2ccccc21	19	23	7	41*	36	32	42*
COc1ccc(/C=N/NC(=O)CC(=O)N/N=C/c2ccc(OC)cc2)cc1	3	-3	18	16	2	3	nt
COc1cccc(Nc2ncccc2C(=O)Nc2ccccc2)c1	34	43	5	53*	26	6	38*
O=S(=O)(c1ccccc1)N1CCN(Cc2ccccc2C(F)(F)F)CC1	23	20	nt	40*	12	15	6
COc1cc(C(=O)NCc2nnc(SCC(=O)N3CCOCC3)o2)cc(OC)c1OC	18	4	2	-2	13	1	nt
C=CCc1ccccc1OCC(O)CN1CCN(c2ccc(C)cc2)CC1 (stereo not drawn)	39	14	11	16	7	-6	nt
COc1cccc(NC(=O)COC(=O)CCC2CCCC2)c1	4	23	nt	10	20	11	nt
Cc1cccc(C)c1NC(=O)/C(C#N)=C/c1ccc(-c2ccc(C(=O)O)cc2)o1	17	-3	27	-18	7	7	nt
COc1ccc(NC(=S)NCCc2ccccc2)c(C)c1	15	12	0	19	-14	-4	nt
COc1ccc(CN2CCNC(=O)C2CC(=O)NCCCn2cccn2)c(OC)c1 (stereo not drawn)	-10	2	-11	8	5	6	nt
C[C@H]1C=CC(=O)O[C@H]1c1ccccc1	-32	44	1	48*	36	-1	52*
COc1ccc(CNc2cccc3[nH]c(C(F)(F)F)nc23)cc1	21	40	23	43*	29	1	25
COc1cccc(NC(=S)N/N=C2\CC3CCC2(C)C3(C)C)c1 (stereo not drawn)	17	17	28	41*	36	-137	31*
Cc1ccccc1-c1nc(CS(=O)(=O)CC(=O)NC2CCCCC2C)c(C)o1 (stereo not drawn)	20	15	-6	41*	14	-1	-2
